Assay outcomes (PubChem)
This excerpt belongs to a sample that is enriched for hits.
HTT cytoprotect: qHTS Multiplex Assay to Identify Dual Action Probes in a Cell Model of Huntington: Cytoprotection (ATP). PC12 HTT-Q103 induced, cytoprotection, ATP luminescence, 40 h. Potency, µM (top dose mostly 56.4 µM), hits mostly activators. 0.14% of 230,000 active. AID 1471, 2008; further: nearly all actives have a fitted effect of over 45% in size
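Compounds were screened for protection of PC12 cells against cell death after tebufenozide induction (100 nM final) of mutant Huntingtin exon 1 (Q103) fused to GFP.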
PINK1 modulator: A Quantitative High throughput Screen to Identify Chemical Modulators of PINK1 Expression; PINK1 immunofluorescence, high-content cytometry, 24 h; Potency, µM (highest dose often 76.6 µM), usual class: activators; 0.2% of 410,000 active; active means well fitted activation curve with a large enough effect; inconclusive means small, poorly fitted or top-dose-only effect; cell line not stated here; further: nearly all actives have a fitted effect of over 65% in size
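PINK1 protein level read as immunofluorescence by microplate cytometer in a fixed, stained stable cell line after 24 h exposure to five compound concentrations, with CCCP as control.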
Epigenetic derep: Quantitative High-Throughput Screen for Regulators of Epigenetic Control | murine LDR cells, GFP reporter derepression, 30 h | Potency, µM (series often up to 53.9 µM), usual class: activators | 0.2% of 280,000 active; further: nearly all actives have a fitted effect of over 60% in size
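GFP-positive cell count by laser-scanning cytometry (objects 20–120 um) after 30 h, 37 C compound exposure of murine LDR cells; reporter is CMV-GFP integrated at a silenced locus, inducible by HDAC or DNMT inhibitors.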
PTAP TSG101 blk: qHTS Assay for Iinhibitors of HIV-1 Budding by Blocking the Interaction of PTAP/TSG101; 340,000 tested, under 10 active; Fluorescence polarization, FITC-PTAP peptide / Tsg101 binding; AID 493005, 2010; Potency, µM (series often up to 115 µM), most hits filed as inhibitors; active means well fitted inhibition curve with a large enough effect in the main read-out, with a control signal flat, not every such curve was filed as active; inconclusive means small, poorly fitted or top-dose-only effect, or effect the other way, or a change in a side signal; inactive means no such curve, though single readings can be large or run the other way
Target sequence (Q99816 whole entry, looked up): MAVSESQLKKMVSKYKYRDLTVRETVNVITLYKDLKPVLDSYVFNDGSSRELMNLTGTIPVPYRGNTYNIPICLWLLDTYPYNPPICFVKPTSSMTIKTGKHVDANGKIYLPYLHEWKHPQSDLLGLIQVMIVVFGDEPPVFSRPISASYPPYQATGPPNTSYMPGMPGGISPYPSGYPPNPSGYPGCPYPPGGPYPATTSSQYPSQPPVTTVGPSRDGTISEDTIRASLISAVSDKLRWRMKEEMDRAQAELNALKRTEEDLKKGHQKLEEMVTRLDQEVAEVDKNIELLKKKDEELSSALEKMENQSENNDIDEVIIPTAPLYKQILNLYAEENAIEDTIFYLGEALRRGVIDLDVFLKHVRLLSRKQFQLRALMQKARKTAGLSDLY
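Fluorescence anisotropy tracks displacement of a FITC-tagged PTAP peptide (50 nM) from the Tsg101 binding domain (10 uM), following a 20 min room-temperature incubation at pH 7.5.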
HttQ103 aggreg: qHTS Multiplex Assay to Identify Dual Action Probes in a Cell Model of Huntington: Aggregate Formation (GFP); 1.1% of 220,000 active; PC12 HttQ103-GFP aggregates, Acumen cytometry, 40 h; Potency, µM (series often up to 46.1 µM), hits mostly inhibitors; further: nearly all actives have a fitted effect of over 60% in size
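Compounds (qHTS titration) were added to PC12 cells expressing an ecdysone-driven HTT exon 1 Q103–GFP fusion after induction with 100 nM tebufenozide. Aggregate formation was measured as GFP objects in cell lysates.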
Anesthetic bind: qHTS Assay for Identification of Novel General Anesthetics | Ferritin light chain (Equus caballus), P02791 | apoferritin/1-aminoanthracene competitive binding, fluorescence | Potency, µM (highest dose often 77.5 µM), most hits filed as inhibitors | 0.074% of 350,000 active | AID 485281, 2010; further: nearly all actives have a fitted effect of over 20% in size
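Read-out: endpoint 1-AMA fluorescence, excitation 380 nm and emission 535 nm, after compounds sit 10 min at room temperature with 10 uM horse-spleen apoferritin in 50% saturated 1-AMA/PBS. Values come from four-parameter Hill fits.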
Numbers stand for hits; n = inactive; u = inconclusive; x = not tested or not shown; [ ] = another dose, or the depositor's remark. Unless noted, the call rests on the fitted dose curve; in most records, active means well fitted curve in the direction sought with a large enough effect; inconclusive means small, poorly fitted or top-dose-only effect, or another doubt; inactive means no such curve, though single readings can be large; an effect the other way counts as inactive or inconclusive.

SMILES | HTT cytoprotect | PINK1 modulator | Epigenetic derep | PTAP TSG101 blk | HttQ103 aggreg | Anesthetic bind
COc1cc(CN2CCC3(CCC(CNC(=O)c4ccco4)O3)CC2)cc(OC)c1 (centres undefined) | x | n | x | x | x | x
COc1cc(C)c(CN2CCc3nnc(C(C)NC(=O)c4cc(F)ccc4F)n3CC2)cc1C (centres undefined) | x | n | x | x | x | x
Cc1ccc(NC(=S)NNc2ncc(C(F)(F)F)cc2Cl)cc1 | n[10 µM] | 31.6µM | n | n | n | n
CN(Cc1c(F)cccc1Cl)c1ccc(S(=O)(=O)N2CCOCC2)cn1 | n | n | n | n | 3.5µM | n
CN(CCO)C1=NS(=O)(=O)c2cc([N+](=O)[O-])ccc21 | n | n | n | n | 6.31µM | n
Cc1ccc(C(=O)Nc2nc(-c3ccccn3)cs2)s1 | x | n | x | n | x | x
O=c1[nH]c(CN2CCN(c3ccccc3Cl)CC2)nc2ccsc12 | n[10 µM] | n | n | n | n | n
Cc1ccc2nc(SCC(=O)N3CCOc4ccc(CN5C[C@@H](C)O[C@@H](C)C5)cc4C3)[nH]c2c1 | x | n | x | x | x | x
COc1ccc(N(C(=O)CCl)C(C(=O)NC2CCCCC2)c2cccnc2)cc1 (centres undefined) | n[10 µM] | n | n | n | 22µM | n
O=C(c1cncs1)N(Cc1cc2cc3c(cc2nc1N1CCOCC1)CCC3)CC1CCCO1 (centres undefined) | x | n | x | x | x | x
CCOC(=O)C1=C(C)NC(C)=C(C(=O)OC)[C@@H]1c1cccc(Cl)c1Cl | n | x | n | x | x | n
COc1ccc(C(=O)NCC2Cc3cc(C)cc(-c4cc(C(C)=O)ccc4F)c3O2)c(OC)c1OC (centres undefined) | x | n | x | x | x | x
O=C(c1cnn(-c2nccc(-c3ccccc3C(F)(F)F)n2)c1C1CC1)N1CCN(CCO)CC1 | x | n | x | x | x | x
CCCCC(=O)NC(c1ccccc1OC)c1ccc2cccnc2c1O (centres undefined) | n[10 µM] | n | 3.55µM | n | n[9.22 µM] | n
CCn1nc(C)cc1C(=O)NCC1Cc2cc(C)cc(-c3ccccc3C(=O)OC)c2O1 (centres undefined) | x | n | x | x | x | x
CCCCCC(=O)c1ccc(O)cc1O | n | n | n | n | 0.14µM | u
COc1ccc(-c2ccc3c(c2)S(=O)(=O)c2cccc(C(=O)NCCOc4ccccc4)c2C3=O)cc1OC | x | 35.5µM | x | n | x | x
Cc1nc2c3cc(Cl)ccc3n(CCN3CCCCC3)c2s1 | n | 4µM | n | n | n | n
CCC(=O)NC(c1cccs1)c1ccc2cccnc2c1O (centres undefined) | n[10 µM] | n | 3.98µM | n | n[9.22 µM] | n
O=C(OCCN1C(=O)c2cccc3c(N4CCOCC4)ccc(c23)C1=O)c1cccc(Cl)c1 | n[10 µM] | n | 20µM | u | u | n
O=C(CSc1nccn1Cc1ccccc1)Nc1ccc2c(c1)OCO2 | x | n | n | x | x | n
CN(C)C=Nc1ncc2c([nH]c3ccccc32)c1C#N | n | n | n | n | 6.3µM | n
Cc1csc(NC(=O)c2cccn2C)n1 | n | n | n | n | n | n
C=CCSC(=C(C#N)C#N)c1cc2c([nH]1)CCCC2 | 11.2µM | n | n | n | u | u
CSc1nc2ccccc2n1Cc1c(Cl)cccc1Cl | n | n | n | n | 11.2µM | n
O=S(c1ccc2ccccc2c1)c1cnns1 (centres undefined) | n | n | n | n | 18µM | u
COc1cccc(C(=O)N(Cc2ccc(N(C)C)cc2)Cc2ccco2)c1 | x | n | n | x | x | n
CCOCCn1c(N2CCN(c3ccccc3)CC2)nc2c1c(=O)n(C)c(=O)n2C | n | n | n | n | n | n
O=C1N/C(=C/c2ccc(N3CCOCC3)cc2)C(=O)N1Cc1ccc(F)cc1 | n | u | n | n | n | n
